Several values for one entry are separate records, joined by “and”; a condition that tells them apart may be missing. Equal values may be shown once. Inconclusive results are not listed. Entries that show only a call come without a potency. Unmarked numbers belong to inactive results. Activity calls are given as the source filed them. Unless noted, the call rests on the fitted dose curve.
What follows are compounds tested against Nuclear receptor subfamily 1 group I member 2 (Homo sapiens) (UniProt O75469) (assay: Human pregnane X receptor (PXR) small molecule agonists, qHTS assay (AID 1346982; active means well fitted activation curve with a large enough effect in the repeat runs; further: nearly all actives have a fitted effect of over 35% in size; further: potency means the concentration at half of the fitted maximal effect)). Settings: PXR-Luc HepG2, CYP3A4 luciferase reporter, 24 h; series mostly up to 92.4 µM.
Sequence of Nuclear receptor subfamily 1 group I member 2 (Homo sapiens) (O75469 whole entry, looked up): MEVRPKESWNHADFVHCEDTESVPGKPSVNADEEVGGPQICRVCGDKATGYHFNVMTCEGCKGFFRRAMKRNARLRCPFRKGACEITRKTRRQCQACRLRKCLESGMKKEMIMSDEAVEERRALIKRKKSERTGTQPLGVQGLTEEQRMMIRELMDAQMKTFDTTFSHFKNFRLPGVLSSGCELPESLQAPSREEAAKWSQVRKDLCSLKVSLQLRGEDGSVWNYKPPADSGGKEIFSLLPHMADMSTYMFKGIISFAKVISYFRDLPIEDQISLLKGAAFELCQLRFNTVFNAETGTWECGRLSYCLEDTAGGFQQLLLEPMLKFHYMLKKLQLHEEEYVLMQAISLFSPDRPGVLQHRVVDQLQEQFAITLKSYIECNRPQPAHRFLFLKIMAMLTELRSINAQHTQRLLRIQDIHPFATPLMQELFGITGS
Summary of the method: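 HepG2 PXR-Luc reporter line, 5% charcoal-stripped FBS; 5 hr pre-incubation, compound (DMSO) 24 hr at 37 C/5% CO2; ONE-Glo 30 min RT; luminescence read-out.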
`CC(C)=CCN1CC[C@@]2(C)c3cc(O)ccc3C[C@@H]1[C@@H]2C` was tested, and the Potency was “inactive”.
`C=CC(=C)C` was tested, and the Potency was “inactive”.
`CCCN` was tested, and the Potency was “inactive”.
For `BrCCCBr`, the Potency was “inactive”.
With `CCC[CH2][Sn]([CH2]CCC)([CH2]CCC)[CH2]CCC` the Potency was 6.11 µM (active).
`C[N+]1(C)[C@@H]2CC[C@H]1CC(OC(=O)C(CO)c1ccccc1)C2` (stereo not given in full) was tested, and the Potency was “inactive”.
With `O=c1c2ccccc2c(=O)c2c1cc(Cl)c1[nH]c3c([nH]c12)c(Cl)cc1c(=O)c2ccccc2c(=O)c13` the Potency was “inactive”.

What follows are compounds tested against Nuclear receptor subfamily 1 group I member 2 (Rattus norvegicus) (UniProt Q9R1A7) (assay: Rat pregnane X receptor (rPXR) activation by small molecules, qHTS assay (AID 1346983; active means well fitted activation curve with a large enough effect in the repeat runs; further: nearly all actives have a fitted effect of over 20% in size)). Settings: rPXR luciferase reporter cells, One-Glo luminescence, 24 h; max activation: active compounds read high.
Sequence of Nuclear receptor subfamily 1 group I member 2 (Rattus norvegicus) (Q9R1A7 whole entry, looked up): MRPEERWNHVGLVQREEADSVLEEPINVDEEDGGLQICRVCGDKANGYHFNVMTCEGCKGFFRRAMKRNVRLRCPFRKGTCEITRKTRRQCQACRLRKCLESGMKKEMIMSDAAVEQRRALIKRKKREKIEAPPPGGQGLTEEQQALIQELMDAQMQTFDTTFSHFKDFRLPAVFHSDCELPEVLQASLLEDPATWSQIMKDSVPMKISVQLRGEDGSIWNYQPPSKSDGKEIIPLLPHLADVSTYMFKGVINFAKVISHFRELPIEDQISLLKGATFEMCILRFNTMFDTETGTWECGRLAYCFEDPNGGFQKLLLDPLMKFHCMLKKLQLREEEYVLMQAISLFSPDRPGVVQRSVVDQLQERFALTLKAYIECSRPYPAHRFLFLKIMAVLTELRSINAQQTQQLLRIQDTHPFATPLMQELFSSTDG
Summary of the method: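 Cell-based rPXR activation assay: rPXR cells, 2,000 per well, rested 5hr at 37 C, then exposed to compounds in DMSO for 24 hr at 37 C. Luciferase activity read by One-Glo luminescence after 30 min at room temperature.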
For `CC(C)NCC(O)c1ccccc1Cl` (stereo not given), the max activation was 1.03%.
`CC(C)c1c(CN(C)C(C)Cc2ccccc2)n(C)n(-c2ccccc2)c1=O` (stereo not given) showed a max activation of 8.57%.
Work on `COc1ccc(Cc2nccc3cc(OC)c(OC)cc23)cc1OC` yielded a max activation of -16.6%.
With `C[N+]1(C)[C@@H]2CC[C@H]1CC(OC(=O)C(CO)c1ccccc1)C2` (stereo not given in full) the max activation was 5.17% and -0.275%.

Each compound was assayed against Nuclear receptor subfamily 1 group I member 2 (Homo sapiens) (UniProt O75469) (assay: CYP3A4 induction through human pregnane X receptor (PXR) by small molecules, qHTS assay (AID 1346984; active means well fitted activation curve with a large enough effect in the repeat runs; further: nearly all actives have a fitted effect of over 40% in size)). Settings: DPX-2 HepG2 PXR, CYP3A4-luciferin luminescence, 24 h; series mostly up to 46.1 µM.
Summary of the method: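 HepG2-derived DPX-2 line carrying PXR plus a CYP3A4-promoter luciferase reporter; cells plated 5 hr, compound-exposed 24 hr at 37C. CYP3A4 activity probed with 3uM (final) Luciferin-IPA for 3hr, then luciferase read after One-Glo.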
`CC(C)NCC(O)c1ccccc1Cl` (stereo not given) was tested, and the Potency was “inactive”.
`COc1ccc(Cc2nccc3cc(OC)c(OC)cc23)cc1OC` was tested, and the Potency was “inactive”.
`C[N+]1(C)[C@@H]2CC[C@H]1CC(OC(=O)C(CO)c1ccccc1)C2` (stereo not given in full) was tested, and the Potency was “inactive”.

Each compound was assayed against Acetylcholinesterase (Homo sapiens) (UniProt P22303) (assay: Acetylcholinesterase (AChE) small molecule antagonists: colormetric cell-based qHTS assay (AID 1347395; further: nearly all actives have a fitted effect of over 30% in size; further: potency means the concentration at half of the fitted maximal effect)). Settings: SH-SY5Y cells AChE activity, colorimetric (Ellman); series mostly up to 115 µM.
Sequence of Acetylcholinesterase (Homo sapiens) (P22303 whole entry, looked up): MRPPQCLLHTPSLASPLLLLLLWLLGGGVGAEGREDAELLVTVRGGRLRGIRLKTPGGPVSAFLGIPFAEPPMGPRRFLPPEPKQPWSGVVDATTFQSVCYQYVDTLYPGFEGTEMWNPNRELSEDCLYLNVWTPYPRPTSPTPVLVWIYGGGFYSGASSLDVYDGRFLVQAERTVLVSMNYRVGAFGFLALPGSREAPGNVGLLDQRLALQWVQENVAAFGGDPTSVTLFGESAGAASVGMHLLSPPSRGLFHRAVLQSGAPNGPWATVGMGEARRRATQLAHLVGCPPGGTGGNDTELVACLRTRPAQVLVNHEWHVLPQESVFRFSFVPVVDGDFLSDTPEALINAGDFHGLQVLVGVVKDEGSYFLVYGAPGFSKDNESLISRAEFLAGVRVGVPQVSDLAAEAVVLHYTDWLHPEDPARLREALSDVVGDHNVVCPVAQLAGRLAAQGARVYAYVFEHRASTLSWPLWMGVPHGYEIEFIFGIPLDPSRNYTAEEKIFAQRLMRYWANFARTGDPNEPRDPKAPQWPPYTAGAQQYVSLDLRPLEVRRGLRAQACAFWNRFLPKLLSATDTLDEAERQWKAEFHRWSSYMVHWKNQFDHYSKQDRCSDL
Summary of the method: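 Cells (SH-SY5Y, 2,000 per well) are seeded and left overnight at 37 C. Compound is added for 30 min, then DTNB and acetylthiocholine for a further 90 min at 37 C before absorbance-based thiocholine detection.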
`NC1CCC(CC2CCC(N)CC2)CC1` (stereo not given) was tested, and the Potency was “inactive”.
In the case of `O=S(=O)(O)F`, the Potency is reported as “inactive”.
`CC[C@H](C)[C@H]1O[C@]2(C=C[C@@H]1C)C[C@@H]1C[C@@H](C/C=C(\C)[C@@H](O[C@H]3C[C@H](OC)[C@@H](O[C@H]4C[C@H](OC)[C@@H](NC)[C@H](C)O4)[C@H](C)O3)[C@@H](C)/C=C/C=C3\CO[C@@H]4[C@H](O)C(C)=C[C@@H](C(=O)O1)[C@]34O)O2` was tested, and the Potency was “inactive”.
For `O=S1(=O)OCC2C(CO1)C1(Cl)C(Cl)=C(Cl)C2(Cl)C1(Cl)Cl` (stereo not given), the Potency was “inactive”.
For `C#CCO`, the Potency was “inactive”.
For `C=CCOC(=O)c1ccccc1N`, the Potency was “inactive”.
With `CN/C(=N\[N+](=O)[O-])NCc1cnc(Cl)s1` the Potency was “inactive”.
For `CC(C)NCC(O)c1ccccc1Cl` (stereo not given), the Potency was “inactive”.
`O=C(O)[C@H](O)[C@@H](O)C(=O)O` was tested, and the Potency was “inactive”.
For `CC(C)[C@@H](Nc1ccc(C(F)(F)F)cc1Cl)C(=O)OC(C#N)c1cccc(Oc2ccccc2)c1` (stereo not given in full), the Potency was “inactive”.
`CCC1(CC)C(=O)N=C(O)NC1=O` was tested, and the Potency was “inactive”.
In the case of `CC(=O)[O][Pb]([c]1ccccc1)([c]1ccccc1)[c]1ccccc1`, the Potency is reported as “inactive”.
In the case of `Cc1nn(-c2cc(NS(C)(=O)=O)c(Cl)cc2Cl)c(=O)n1C(F)F`, the Potency is reported as “inactive”.
For `CCNS(=O)(=O)C(F)(F)C(F)(F)C(F)(F)C(F)(F)C(F)(F)C(F)(F)C(F)(F)C(F)(F)F`, the Potency was “inactive”.
For `CNN`, the Potency was “inactive”.
With `O=P(Cl)(Cl)Cl` the Potency was “inactive”.
`CCCCN(CCCC)C(=S)[S-].CCCCN(CCCC)C(=S)[S-].[Ni+2]` was tested, and the Potency was “inactive”.
`CCOP(=O)(OCC)Oc1cc(C)nc(C(C)C)n1` was tested, and the Potency was 0.142 µM (active).
`CSSC` was tested, and the Potency was “inactive”.
With `O=Cc1ccccc1` the Potency was “inactive”.
`O=[N+]([O-])C(Br)Br` was tested, and the Potency was “inactive”.
For `CNC(=O)O/N=C(\C)C(C)S(C)(=O)=O` (stereo not given), the Potency was 355 µM (active).
With `O=NN(CCO)CCO` the Potency was “inactive”.
`Clc1c(Cl)c(Cl)c(Cl)c(Cl)c1Cl` was tested, and the activity, negative = inhibition was -1.38% [at 10.5 µM].
In the case of `CC(C)N(C(=O)SC/C(Cl)=C/Cl)C(C)C`, the Potency is reported as “inactive”.
In the case of `Nc1c(Cl)c(Cl)c(Cl)c(Cl)c1Cl`, the Potency is reported as “inactive”.
With `O=C(NC(=O)c1c(F)cccc1F)Nc1ccc(Oc2ccc(C(F)(F)F)cc2Cl)cc1F` the Potency was “inactive”.
In the case of `CC(C)=CCN1CC[C@@]2(C)c3cc(O)ccc3C[C@@H]1[C@@H]2C`, the Potency is reported as 31.2 µM (active).
For `C=CC(=C)C`, the Potency was “inactive”.
For `CCCN`, the Potency was “inactive”.
With `BrCCCBr` the Potency was “inactive”.
With `Nc1ccccc1-c1ccccc1` the Potency was “inactive”.
For `O.O.O.O=C([O-])[C@H]([O-])[C@@H]([O-])C(=O)[O-].O=C([O-])[C@H]([O-])[C@@H]([O-])C(=O)[O-].[K+].[K+].[Sb+3].[Sb+3]`, the Potency was “inactive”.
For `CCC[CH2][Sn]([CH2]CCC)([CH2]CCC)[CH2]CCC`, the Potency was “inactive”.
For `C[N+]1(C)[C@@H]2CC[C@H]1CC(OC(=O)C(CO)c1ccccc1)C2` (stereo not given in full), the Potency was “inactive”.
`O=c1c2ccccc2c(=O)c2c1cc(Cl)c1[nH]c3c([nH]c12)c(Cl)cc1c(=O)c2ccccc2c(=O)c13` was tested, and the Potency was “inactive”.
